Measured values reported in the supplement of paper PMC6555819.

Tests used:
Experiment in all cases: PBM binding z-score (relative to random genomic background probes); higher = stronger binding; sequences stand for … in GC…GCGATTGACAGCGTAGAATGAAGG
[1] = test system: FXR:RXRa (NR concentration 270 nM, RXRa partner concentration 90 nM)
Procedure, shortened: (§1)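 Probes were double-stranded and carried 34-nt variable regions with direct-repeat seeds, single-nucleotide variants, half-site ablations and random human genomic background sequences, printed on custom Agilent 4×180K protein-binding microarrays. Arrays were incubated 1 h with ligand-free nuclear receptor dimers in PBS pH 7.4, 2% milk, 0.02% Triton X-100, 1 mM DTT, 0.2 mg/mL BSA and 0.4 mg/ml salmon testes DNA. Antibodies against each partner (one per run) detected binding, and scanned fluorescence was regression-normalized. Binding z-scores use the random background probes as reference.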

[2] = test system: LXRa:RXRa (NR concentration 270 nM, RXRa partner concentration 90 nM)
Procedure, shortened: as §1

[3] = test system: LXRa homodimer (NR concentration 270 nM)
Procedure, shortened: as §1

[4] = test system: LXRb:RXRa (NR concentration 270 nM, RXRa partner concentration 90 nM)
Procedure, shortened: as §1

[5] = test system: LXRb homodimer (NR concentration 270 nM)
Procedure, shortened: as §1

[6] = test system: PPARa:RXRa (NR concentration 270 nM, RXRa partner concentration 90 nM)
Procedure, shortened: as §1

[7] = test system: PPARg:RXRa (NR concentration 180 nM, RXRa partner concentration 90 nM)
Procedure, shortened: as §1

[8] = test system: PPARg:RXRa 270nM:90nM, anti-RXR (NR concentration 270 nM, RXRa partner concentration 90 nM)
Procedure, shortened: as §1

[9] = test system: PPARg:RXRa 30nM:10nM, anti-RXR (NR concentration 30 nM, RXRa partner concentration 10 nM)
Procedure, shortened: as §1

[10] = test system: PPARg:RXRa 90nM:30nM, anti-RXR (NR concentration 90 nM, RXRa partner concentration 30 nM)
Procedure, shortened: as §1

[11] = test system: PPARg:RXRa DBDmut IVT, anti-RXR (DBD mutation: RXRa K156A/R161A, NR concentration 270 nM, RXRa partner concentration 90 nM)
Procedure, shortened: as §1

[12] = test system: PPARg:RXRa IVT, anti-PPARg (NR concentration 270 nM, RXRa partner concentration 90 nM)
Procedure, shortened: as §1

[13] = test system: PPARg DBDmut:RXRa IVT, anti-PPARg (DBD mutation: PPARg1 K132A/R137A, NR concentration 270 nM, RXRa partner concentration 90 nM)
Procedure, shortened: as §1

[14] = test system: PPARg DBDmut IVT, anti-PPARg (DBD mutation: PPARg1 K132A/R137A, NR concentration 270 nM)
Procedure, shortened: as §1

[15] = test system: PPARg homodimer (NR concentration 180 nM)
Procedure, shortened: as §1

[16] = test system: PXR:RXRa (NR concentration 270 nM, RXRa partner concentration 90 nM)
Procedure, shortened: as §1

[17] = test system: PXR homodimer (NR concentration 270 nM)
Procedure, shortened: as §1

[18] = test system: RARa:RXR (NR concentration 270 nM, RXRa partner concentration 90 nM)
Procedure, shortened: as §1

[19] = test system: RARa homodimer (NR concentration 270 nM)
Procedure, shortened: as §1

[20] = test system: RARb:RXRa (NR concentration 270 nM, RXRa partner concentration 90 nM)
Procedure, shortened: as §1

| Sequence | PBM binding z-score [1] | PBM binding z-score [2] | PBM binding z-score [3] | PBM binding z-score [4] | PBM binding z-score [5] | PBM binding z-score [6] | PBM binding z-score [7] | PBM binding z-score [8] | PBM binding z-score [9] | PBM binding z-score [10] | PBM binding z-score [11] | PBM binding z-score [12] | PBM binding z-score [13] | PBM binding z-score [14] | PBM binding z-score [15] | PBM binding z-score [16] | PBM binding z-score [17] | PBM binding z-score [18] | PBM binding z-score [19] | PBM binding z-score [20] |
| --- | --- | --- | --- | --- | --- | --- | --- | --- | --- | --- | --- | --- | --- | --- | --- | --- | --- | --- | --- | --- |
| CCTACTGGGCCATGGTCATTGATCAGTCAAAGCA | 0.0298 | -0.313 | -0.591 | -0.226 | -1.02 | 0.969 | 1.05 | 1.3 | -0.281 | 0.872 | 3.04 | 3.48 | -0.574 | -0.734 | 0.222 | -0.316 | -0.489 | -0.363 | -1.03 | 0.532 |
| ATATGTAGGTTAAGGGTCAATCAGGTTGGTTCGC | 4.97 | 4.62 | 1.8 | 4.47 | 1.35 | 6.65 | 11.6 | 9.7 | 10.1 | 10.8 | 7.74 | 7.77 | 1.78 | 2.49 | 4.11 | 5.32 | 1.21 | 5.74 | 2.21 | 3.64 |
| TAGCCCAGGTCAGATCGGGCCAGTATACGCTATA | 2.34 | 1.3 | -0.26 | 0.735 | -0.412 | 1.86 | 0.632 | 0.728 | -0.392 | -0.038 | -0.572 | 1.18 | -0.255 | -0.724 | -0.165 | 1.48 | -0.562 | 1.11 | -0.626 | 2.91 |
| GGAACGAGGGCATTCGAGTCGATAGCATGGCGAT | 0.976 | 0.293 | -0.802 | -0.159 | -0.384 | 1.15 | 0.824 | 0.495 | -0.192 | 0.0537 | 2.96 | 2.19 | -0.0559 | -0.671 | -0.141 | 1.5 | 0.546 | 0.428 | -0.54 | 1.48 |
| CCTACTGGGCCAAAGGTCATTAATTCCAATGCTC | 4.33 | 4.53 | 3.47 | 4.65 | 0.938 | 6.19 | 12.5 | 10.3 | 12.4 | 12.4 | 5.16 | 6.79 | 0.543 | 0.388 | 4.75 | 5.26 | 2.61 | 5.93 | 2.26 | 4.25 |
| CAAACTAGGTCACAGAGGTCTAAGTCCGTGCGTA | 4.42 | 3.56 | 0.555 | 2.13 | 0.273 | 5.17 | 8.49 | 6.93 | 5.19 | 6.98 | 8.53 | 8.91 | 1.68 | 1.67 | 0.929 | 2.54 | 0.546 | 2.8 | 0.421 | 4.13 |
| GCTGCCAGGTCAGGTTGGTCAGCTAACGGGTACG | 1.58 | 0.973 | -0.337 | 0.712 | -0.51 | 1.64 | 0.272 | 0.752 | -0.562 | 0.147 | 0.771 | 1.4 | -0.447 | -1.57 | 0.22 | 0.724 | -0.291 | 1.25 | -0.438 | 3.23 |
| CGAACTAGGTCAAAGACAGTGAATCTCCGCACGC | 3.64 | 2.39 | 0.268 | 1.66 | 0.166 | 4.8 | 7.47 | 6.52 | 4.4 | 6.21 | 8.07 | 8.21 | 4.15 | 2.23 | 1.24 | 1.06 | 0.0351 | 1.82 | 0.463 | 3.74 |
| AGAATGAGGTTATTACGATCAGGGAATTGCGGTC | 2.01 | 1.7 | 0.373 | 1.49 | 0.0914 | 2.66 | 1.55 | 1.88 | 0.584 | 1.11 | 3.27 | 2.51 | 1.02 | 0.66 | 0.902 | 1.26 | 0.487 | 1.78 | 1.21 | 1.42 |
| CCAGACAGGTGAGGAGGTAACTCAGCCTCGATTA | -0.0226 | 0.276 | 0.253 | 0.35 | -0.29 | 0.831 | 0.403 | 0.546 | -0.128 | 0.0478 | 0.968 | 0.86 | -0.637 | -0.654 | 0.632 | 0.016 | 0.482 | 0.341 | 0.613 | 0.524 |
| CATACAGGGTCAGCTAGGCCAGATTAGGGACGGC | 4.11 | 2.99 | -0.059 | 2.4 | 0.391 | 4.38 | 3.11 | 2.96 | 0.713 | 1.62 | 1.11 | 1.98 | 0.335 | -0.106 | 1.45 | 2.26 | -0.138 | 3.04 | 0.588 | 3.91 |
| AGAATGAGGTTACCACAGATCAGGGAAACGCTTG | 1.97 | 6.39 | -0.0372 | 3.08 | -0.518 | 3.53 | 2.72 | 2.65 | 1.11 | 1.73 | 3.9 | 3.38 | 1.25 | 0.385 | 1.11 | 1.05 | 0.472 | 1.98 | 0.262 | 1.99 |
| ATCTCTAGGTAAGACTCAGTTCAATGAAGAACGC | 0.961 | 1.03 | 1.15 | 1.04 | 1.18 | 0.681 | 0.379 | 0.658 | 0.44 | 0.504 | 1.88 | 1.16 | 1.2 | 1.44 | 1.39 | 2.1 | 2.69 | 1.34 | 1.4 | 0.797 |
| GCTGCTAGGTCAGGTTGGTCAGGTAACGGGTACG | 1.37 | 0.789 | -0.109 | 0.63 | 0.124 | 1.5 | 0.626 | 0.972 | -0.553 | 0.573 | 2.86 | 2.24 | -0.63 | -0.722 | 0.641 | 0.475 | -0.529 | 0.834 | -0.052 | 3.15 |
